Shown are actives, neighbours in structure and some others; about 2.1% of the full set was active somewhere.
TDP43 rescue: qHTS of TDP-43 Inhibitors. TDP-43 expressing yeast growth rescue, BacTiter-Glo, 24 h. Potency, µM (highest dose often 46.1 µM), for the others: at the highest dose growth rescue (activation), most hits filed as activators. 410,000 tested, 1.8% active. AID 652104, 2013; note: % of control where 0% means no effect; nearly all actives have a fitted effect of over 50% in size
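Readout is BacTiter-Glo luminescence of cell growth, so inhibitors register as activators. TDP-43-expressing yeast at OD600=0.02 in galactose medium, after raffinose pregrowth to mid-log, were incubated with compound for 24 hr at 30 deg C.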
FUS suppressor: qHTS for Suppressors of FUS Proteinopathy: Primary screen using FUS-linked yeast assay. Potency, µM (top dose mostly 76.6 µM), most hits filed as activators. 390,000 tested, 0.24% active. AID 1347120, 2019. S. cerevisiae FUS-expressing, growth rescue, OD600, 24 h;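 note: plate controls were DMSO vehicle for no effect and reference control for full effect; nearly all actives have a fitted effect of over 55% in size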
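Steps: raffinose overnight preculture; dilution to OD 0.005 in 2% galactose minimal medium; compound addition (concentration series); 24hr at 30C, 99% humidity; absorbance read at 600 nm.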
aSyn rescue: qHTS of alpha-syn Inhibitors | 370,000 tested, 0.14% active | Potency, µM (series often up to 46.1 µM), inactives show top-dose growth rescue (activation), most hits filed as activators | AID 652106, 2013 | Yeast expressing alpha-synuclein, growth rescue, BacTiter-Glo, 24 h; note: % of control where 0% means no effect; nearly all actives have a fitted effect of over 65% in size
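Readout is rescue of growth in alpha-synuclein-expressing yeast, so inhibitors of toxicity appear as activators. Growth after 24 hr at 30 deg C in galactose medium is quantified by luminescence.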
Abeta rescue: qHTS for compounds that reverse cellular toxicity of Amyloid beta (A-beta) peptide in yeast: Primary Screen; 410,000 tested, 0.063% active; yeast expressing A-beta42, growth rescue, OD600, 48 h; response scale: 0% DMSO, 100% iron-clioquinol control; AID 1347071, 2019; Potency, µM (series often up to 46.1 µM), actives largely listed as activators; note: nearly all actives have a fitted effect of over 55% in size
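Yeast growth medium received pinned compounds, then yeast cells expressing toxic A-beta were added; plates incubated at 30 C for 48 hr. Growth read as absorbance at 600 nm, normalized to DMSO and equimolar FeCl3 plus clioquinol controls.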
* marks the source's active call; other numbers are inactive results; i = inactive; ? = inconclusive; . = no result shown; [ ] = another dose, or the depositor's remark. Calls come from the whole dose curve; as a rule, active = well fitted curve in the direction sought with a large enough effect; inconclusive = small, poorly fitted or top-dose-only effect, or another doubt; inactive = no such curve, though single readings can be large; an effect the other way counts as inactive or inconclusive. Potency is the fitted concentration of half-maximal effect.

SMILES	TDP43 rescue	FUS suppressor	aSyn rescue	Abeta rescue
CCCCCCOc1ccc(C(=O)O)cc1C#N	22µM*	.	-17%	i
O=C(c1ccco1)c1cn(CCOc2ccc(F)cc2)c2ccccc12	18µM*	i	.	i
COc1cccc(NC(=O)Cn2c(=O)n(-c3cccc(OC)c3)c(=O)c3c4c(sc32)CCCC4)c1	21%	i	.	i
Cc1ccc2nc(-c3cccc(Br)c3)cc(C(=O)NC3=NCCS3)c2c1	20µM*	i	-26%	i
CCNC(=S)N1CCc2ccccc2C1	3%[9.22 µM]	i	0%	i
CN(C)Cc1cn(-c2cccc(-c3noc4c3C(=O)N(CC(=O)N3CCOCC3)CC4)c2)nn1	.	i	.	.
Cc1ccccc1CNC(=O)C1CCCN(c2nnc(-n3c(C)ccc3C)s2)C1 (configuration not stated)	1%	i	.	i
CCOC(=O)c1ccc(N=c2scc(C)n2CC)cc1	-7%[0.397 µM]	i	7%	i
COc1cc2nc(C#N)nc(N)c2cc1OC	.	.	1%	.
CCCCn1nnnc1C(c1ccccc1)N1CCN(c2ccccc2)CC1 (configuration not stated)	5%	i	22%	i
CC(CCc1ccccc1)NC(=O)CSc1n[nH]c(-c2ccc(F)cc2)n1 (configuration not stated)	-11%	i	.	i
O=C(Nc1nnc(-c2ccco2)s1)C1CCCCC1	-15%	i	-4%	i
NC(=S)N/N=C/c1ccc(-c2ccc(Cl)c(Cl)c2)o1	20µM*	i	21%	i
COC(=O)[C@@H]1[C@H](O[Si](C)(C)C(C)(C)C)[C@H]2O[C@H]2C[C@H]1S(=O)(=O)c1ccccc1	.	i	.	.
O=C(COC(=O)c1ccccc1Br)NCCc1ccc(F)cc1	20µM*	.	19%	i
c1ccc(OCCNc2ccn3nc(-c4cccs4)cc3n2)cc1	14µM*	i	-1%	i
Cc1ccc(-n2nnnc2SCC(=O)NCCc2ccccc2)cc1C	22µM*	i	.	i
CC(O)(c1ccccc1)c1nc(-c2cccc(C#N)c2)cs1 (configuration not stated)	20µM*	i	-1%	?
CCN(c1ccccc1)c1cc(C)nc2ncnn12	10%	i	-4%	i
Cc1nc([N+](=O)[O-])cn1CC(O)c1ccc2c(c1)OCCO2 (configuration not stated)	.	.	-1%	.
O=S(=O)(c1ccccc1)N(CC(F)(F)F)c1ccc(C(O)(C(F)(F)F)C(F)(F)F)cc1	22µM*	i	-19%	?
CCOc1ccc2nc(SCC(=O)NCc3ccco3)sc2c1	14µM*	i	0%	i
O=C(CN1CCSc2ccccc21)N1CCN(c2ccc(F)cc2)CC1	22%	i	4%	i
O=S(=O)(c1ccccc1F)N1CCN(c2nc(-c3cccnc3)nc3ccccc23)CC1	-16%	i	4%	i
CCCc1nc(SCC(=O)N2CCC(Cc3ccccc3)CC2)c2c(=O)n(C)c(=O)n(C)c2n1	35µM*	i	1%	i
SMILES	TDP43 rescue	FUS suppressor	aSyn rescue	Abeta rescue
Cc1ccccc1OCC(=O)Nc1ccc(C(=O)OCc2cc(=O)n3ccsc3n2)cc1	6%	i	.	i
COc1ccc2c(c1)c(=O)c(S(=O)(=O)c1ccc(C)c(C)c1)cn2CC(=O)Nc1ccccc1	7%	13µM*	.	i
O=[N+]([O-])c1ccc(N2CCN(Cc3ccccc3)CC2)c2c1no[n+]2[O-]	35µM*	i	14%	i
O=C(CSc1nc2nccnc2c(=O)n1CCc1c[nH]c2ccccc12)Nc1ccc(F)cc1	0%	i	.	i
CC(=O)c1ccc2noc(-c3ccccc3)c2c1	-6%[0.397 µM]	i	-2%	i
CC(=O)c1ccc(Nc2nc(C)cc(C)n2)cc1	10%	i	-2%	i
O=[N+]([O-])c1ccc(/C=N/NC(=S)Nc2ccccc2F)o1	13µM*	i	9%	i
CCOC(=O)c1cnc2ccc(OCC)cc2c1N1CCN(c2ccccc2F)CC1	16µM*	?	.	i
COc1cccc(/C=C/c2ccc3cccc(O)c3n2)c1OC	14µM*	i	18µM*	i
O=[N+]([O-])c1ccc(N2CCN(Cc3ccccc3)CC2)s1	-7%	i	-11%	i
CCC(=O)NCC[C@@H]1CCc2ccc3c(c21)CCO3	.	i	.	.
Cc1ccc(S(=O)(=O)N2CCC(C)CC2)c([N+](=O)[O-])c1	18µM*	i	14%	i
Cc1ccc(C)c(NS(=O)(=O)c2ccc(-c3cnc(C4CC4)o3)cc2)c1	32µM*	?	?	.
CCOc1ccc(CN(CCc2ccc3c(c2)OCO3)Cc2cc(OC)cc(OC)c2)cc1	-4%	i	.	i
CN=c1scc(-c2cccs2)n1/N=C/c1ccc(O)c(O)c1O	-10%[0.397 µM]	32µM*	-43%	i
Cc1ccc(C(C[N+](=O)[O-])c2c(N)n(C)c(=O)n(C)c2=O)cc1 (configuration not stated)	?	i	?	i
COC(=O)[C@]12C[C@H](CC(=O)NCc3ccc(OC)c(OC)c3)C(=O)N(CCc3ccc(OC)c(OC)c3)C1=C[C@H](C(C)C)O[C@@H]2C1CC1	.	i	.	.
Cc1cc(C)c(C)c(S(=O)(=O)N2CCN(c3ccc(O)cc3)CC2)c1C	?	i	16µM*	i
COc1ccc([C@H]2CC(=O)C=C(c3cccc4c3sc3ccccc34)C2)cc1OC	-1%	i	10%	i
Cc1ccc(C(=O)NNC(=S)NC(=O)COc2ccccc2)cc1	14%	i	?	?
CCN(CC)C(=O)CC[C@H]1CC[C@]2(CCCN(S(C)(=O)=O)C2)O1	.	i	.	.
Cc1cnc(C=O)c2cccc([N+](=O)[O-])c12	20µM*	i	14%	i
Cc1cccc(C(=O)N2CCC(=O)N([C@H](COCc3ccc(Cl)cc3)Cc3ccccc3)CC2)c1	16µM*	?	22%	i
CC(C)c1ccc(/C=C2\C=Cc3ccccc32)cc1	.	.	-1%	.
COC(=O)[C@]12C[C@H](CC(=O)NCc3cccc4ccccc34)C(=O)N(Cc3ccc(Cl)cc3Cl)C1=C[C@H](COCc1ccccc1)O[C@@H]2C	.	i	.	.
SMILES	TDP43 rescue	FUS suppressor	aSyn rescue	Abeta rescue
COCCCNC(=O)c1ccc(-n2c(-c3ccccc3)cc3c2CCC(C)C3)cc1 (configuration not stated)	5%	i	.	i
CCCS(=O)(=O)c1c(S(=O)(=O)CCC)c2cc(C(C)(C)C)ccn2c1C(=O)c1ccccc1	-8%	18µM*	.	i
O=C(CCCn1c(=O)c2cccn2c2ccccc21)NCCc1ccc(Cl)cc1	25µM*	i	.	?
CCOC(=O)CNC(=O)C1CCCc2c1[nH]c1ccc(Cl)cc21 (configuration not stated)	13µM*	i	9%	?
COc1ccc(NC2c3ncccc3C(=O)N2Cc2ccccc2)c(OC)c1 (configuration not stated)	-13%	?	-13%	i
COc1cccc(Nc2nc3ccccc3n3cnnc23)c1	13µM*	i	0%	i
CCOc1ccccc1NC(=S)NC(=O)c1ccco1	14µM*	i	-5%	?
COc1ccc(NC(=O)Nc2nnc(C)s2)cc1	-3%	i	.	i
O=C(Oc1ccc(C(=S)N2CCOCC2)cc1)c1cc([N+](=O)[O-])cc([N+](=O)[O-])c1	-9%	i	2%	i

Bioassay records: PubChem BioAssay, National Center for Advancing Translational Sciences (NCATS)
